# Screening data (PubChem)
# The list is not random: actives were taken first. Their share in the collection is about 1.5%.
# uPA generation: cell surface uPA generation inhibition | cell surface uPA generation assay, qHTS | Potency, µM (series often up to 38.3 µM), for the others: at the top dose activity change, negative = inhibition, actives largely listed as inhibitors | 0.31% of 330,000 active | AID 540303; active = well fitted inhibition curve with a large enough effect; inconclusive = small, poorly fitted or top-dose-only effect; inactive = no such curve, though single readings can be large or run the other way; tested in mouse RAW 264.7 cells; also: potency is read from the fitted curve at half-maximal effect; % is scaled to controls: 0 for no effect and ±100 for the full control effect; nearly all actives have a fitted effect of over 55% in size
# Nrf2 activator: activates Nrf2 signaling; AREc32 ARE-luciferase reporter (MCF7-derived line), luminescence, 24 h; Potency, µM (top dose mostly 46.1 µM), inactives show at the highest dose activation, most hits filed as activators; 0.31% of 410,000 active; also: potency is read from the fitted curve at half-maximal effect; % of control where 0% means no effect; nearly all actives have a fitted effect of over 65% in size
#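 Cells of the AREc32 ARE-luciferase line are plated in OPTI-MEM containing 5% FBS and left overnight at 37 deg C. Compounds are pinned in, incubation continues 24 hr, and firefly luciferase signal is then measured.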
# Integrin act MD: activators of alpha7 integrin expression for muscular dystrophy | alpha7betagal myoblasts, beta-gal FDG fluorescence, 48 h | Potency, µM (doses to about 38.3 µM), without a hit: at the highest dose activation, actives largely listed as activators | 0.064% of 350,000 active;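 also: potency is read from the fitted curve at half-maximal effect; 100% = response of the positive control SU9516; nearly all actives have a fitted effect of over 60% in size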
#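 Alpha7betagal+/- myoblasts (passage 13) were plated 16-24 hr, then exposed to compounds (1:260 dilution of DMSO stock) for 48 hours at 37C. After MPER lysis, β-galactosidase reporter activity was read as FDG fluorescence (ex 480/em 540) after 30 minutes.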
# 12-LOX inh: inhibitors of human 12S-lipoxygenase ALOX12; P18054; purified 12hLO, xylenol orange hydroperoxide absorbance; Potency, µM (top dose mostly 108 µM), for the others: top-dose activity change, negative = inhibition, hits mostly inhibitors; 1.1% of 580,000 active; AID 1671190; also: potency is read from the fitted curve at half-maximal effect; % is scaled to controls: 0 for no effect and ±100 for the full control effect
# Target sequence (P18054 whole entry, looked up): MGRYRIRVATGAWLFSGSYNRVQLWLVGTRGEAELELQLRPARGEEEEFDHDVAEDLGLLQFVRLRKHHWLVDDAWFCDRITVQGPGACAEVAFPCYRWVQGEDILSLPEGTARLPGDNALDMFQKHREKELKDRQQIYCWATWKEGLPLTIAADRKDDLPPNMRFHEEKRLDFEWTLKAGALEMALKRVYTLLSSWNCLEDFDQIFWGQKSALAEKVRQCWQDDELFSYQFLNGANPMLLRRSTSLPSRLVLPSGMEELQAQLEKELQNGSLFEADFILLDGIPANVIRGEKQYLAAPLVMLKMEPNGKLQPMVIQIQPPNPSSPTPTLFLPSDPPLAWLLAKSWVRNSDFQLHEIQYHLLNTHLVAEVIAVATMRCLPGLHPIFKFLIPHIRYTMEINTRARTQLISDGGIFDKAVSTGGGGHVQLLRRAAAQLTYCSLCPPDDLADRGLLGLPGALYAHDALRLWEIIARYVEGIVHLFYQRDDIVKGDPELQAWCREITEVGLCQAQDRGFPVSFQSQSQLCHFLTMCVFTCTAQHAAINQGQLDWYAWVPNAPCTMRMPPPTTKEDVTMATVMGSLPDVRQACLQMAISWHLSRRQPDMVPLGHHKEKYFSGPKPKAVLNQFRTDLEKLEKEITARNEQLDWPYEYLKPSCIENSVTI
#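 Purified human 12hLO at 150 nM in 25 mM Hepes, 0.01% Triton X-100, pH 7.0, preincubated 15 min at room temperature with compound. Reaction started with 40 uM arachidonic acid, 30 min at room temperature. Hydroperoxide measured by Fe-xylenol orange, 573/405 nm absorbance ratio.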
# IL2 activator: IL-2 activation; 0.065% of 360,000 active; activation, % (series mostly up to about 46 µM); IL-2 activation reporter assay, cell-based qHTS; stimulated with anti-CD3/CD4/CD28 beads; in transgenic mouse T cells; in the data active = activation above about 50%; inconclusive = mostly about 30% to 49%; also: 0% is about no effect
#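 Using fluorescent plate cytometry, EGFP and DsRed are detected in transgenic mouse T cells stimulated 18 h at 37 degrees C with antibody-coated beads after 60 min compound pretreatment.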
# Active calls of the source: *; ? = inconclusive; · = not tested or not shown; ! = not confirmed by another sample; [ ] = remark or other dose. Unless noted, calls follow the shape of the dose curve; as a rule, active = well fitted curve in the direction sought with a large enough effect; inconclusive = small, poorly fitted or top-dose-only effect, or another doubt; inactive = no such curve, though single readings can be large; an effect the other way counts as inactive or inconclusive.
SMILES,uPA generation,Nrf2 activator,Integrin act MD,12-LOX inh,IL2 activator
CCOc1ccc(/C=N/NC(=O)c2c(C)n(C)c3ccc(OC)cc23)cc1,-8%,0%,4%,-11%,1
CC(=O)Nc1ccc(-c2csc(Nc3ccc(S(N)(=O)=O)cc3)n2)cc1,6%,-1%,6%,-8%,-1
Cc1ccn2c(-c3n[nH]c(=S)n3Cc3ccccc3)c(C)nc2c1,-2%,0%,16%,8.9µM*,1
COc1cc(C(=O)NC(=S)NNC(=O)[C@H]2C[C@@H]2c2ccccc2)cc(OC)c1OC,6%,-1%,-18%,32µM*,-2
CCCCn1c(=O)[nH]c(=O)c2c1nc(CCC(N)=O)n2CC(C)C,·,·,·,42%,·
Cc1ncc(CO)c(/C=N/NC(=O)c2ccc(O)cc2)c1O,-3%,0%[9.22 µM],9%,-13%,0
CCNC(=S)NNC(=S)NCC1CCCO1 (configuration not stated),·,·,·,39%,·
COc1ccc(NC(=O)Nc2cccs2)cc1Cl,-29%,?,5%,40µM*,-3
CCS(=O)(=O)C1=NN2C(=N)/C(=C\c3ccc(SCc4ccco4)o3)C(=O)N=C2S1,15%,?,-4%,35µM*,-4
O=c1c(-c2ccco2)nc2ccccc2n1C(c1ccccc1)c1nc2ccccc2[nH]1 (configuration not stated),·,·,·,18µM*,-1
COc1ccc(/C=N/n2c(-c3ccc(C)cc3)n[nH]c2=S)cc1OC,-9%,2%,1%,10µM*,0
NC(=S)NN=C1c2ccccc2-c2ccccc21,14%,16%,-70%,35µM*,-1
O=C(/C=C/c1ccccc1)C1=C(O)C(=O)N(CCO)C1c1ccccc1[N+](=O)[O-] (configuration not stated),2%,6%,5%,?,-1
COc1ccc(-c2onc3ccc(C(=O)/C=C/N(C)C)cc23)cc1,-1%,3%,0%,35µM*,0
COc1ccc(CNC(=O)COC(=O)c2cc(C)nc3ccccc23)cc1,0%,0%,2%,-60%,-4
O=C(CN1CCN(c2cccc(Cl)c2)CC1)Nc1ccnn1Cc1cccc(Cl)c1,·,·,·,-3%,·
COc1ccc(S(=O)(=O)NNc2nc(C)cc(C)n2)cc1Br,12%,-1%,-8%,32µM*,3
COc1cc(C(=O)NNC(=S)NC(=O)c2ccccc2C)cc(OC)c1OC,-1%,0%,-23%,-20%,0
COC(=O)c1cc(-c2ccco2)nc2ccccc12,·,·,·,14µM*,·
O=C1/C(=C/c2cccc(F)c2)CSc2ccc(F)cc21,·,·,·,-28%,·
CN1/C(=C/C(=S)NC(=O)C2CCC2)C(C)(C)c2ccccc21,-8%,0%,-43%,?,2
O=C1NCCC[C@@H]1NC(=O)[C@@H]1CN(C(=O)C2CCNCC2)CCN1C(=O)c1ccccc1,·,·,·,9%,·
COc1ccc2nc(/C=C/c3cccc(O)c3)sc2c1,·,·,·,6.3µM*,·
O=C(CN1CCCC1c1cccs1)C12CC3CC(CC(C3)C1)C2 (configuration not stated),·,·,·,6.3µM*,·
COc1ccc(-c2cc(C(=O)OCC(=O)c3ccc(C)cc3)c3cccc(Cl)c3n2)cc1,·,-1%,·,?,·
SMILES,uPA generation,Nrf2 activator,Integrin act MD,12-LOX inh,IL2 activator
O=C(Nc1ccc(Cl)c(Cl)c1)Nc1nccs1,3.2µM*,7%,-18%,?,-1
CN(Cc1cccc(O)c1)C(=O)c1cc(COc2ccccc2F)[nH]n1,·,·,·,76%,·
O=C(CCN1CCCC1=O)NC1CCCN(CCCc2ccccc2)C1 (configuration not stated),·,·,·,-6%,·
COCC(=O)N1CC(C(=O)Nc2ccccn2)C2(CCOCC2)C1 (configuration not stated),·,·,·,-10%,·
C#CCOCCOCCOCCNc1nc(N2CCN(C(=O)Cn3cc(CC(C)O)nn3)CC2)nc(N2CCN(C(=O)[C@H](CCCCN)n3cc(CCC(=O)O)nn3)CC2)n1 (some centres not stated),0%,-1%,?,16µM*,2
COc1cc(C2CC(=O)N3CN(Cc4ccco4)CSC3=C2C#N)ccc1OCc1ccccc1 (configuration not stated),-12%,0%,-25%,25µM*,2
Cc1ccc2nc(C3=C(O)CN(c4cccc(Cl)c4C)C3=N)[nH]c2c1,·,·,·,29%,·
O=C1C(Cl)=C(N2CCN(c3ccccc3[N+](=O)[O-])CC2)C(=O)c2ccccc21,-10%,7.9µM*,-49%,-19%,-4
Cc1ccc(NC(=O)N2CC(c3nnc(-c4ccncc4)o3)C3(CCOCC3)C2)cc1C (configuration not stated),·,·,·,-4%,·
COc1cccc(-c2nccc(-n3ccnc3)n2)c1,·,·,·,-14%,·
CN1c2cc(C(=O)Nc3ccc(C#N)cc3)ccc2C(=O)N2CCCCC21 (configuration not stated),·,·,·,-28%,·
COC(=O)c1ccc(C2/C(=C(\O)c3cccc(OC)c3)C(=O)C(=O)N2c2ccccn2)cc1 (configuration not stated),·,·,·,1.1µM*,·
CCN(CC)CCCNC(=O)c1cc(-c2ccc(OC)cc2)nc2ccccc12,·,·,·,6.3µM*,·
Cc1cc(C)c2c(CN3CCCCC3C)cc(=O)oc2c1 (configuration not stated),-2%,2%,-29%,?,1
O=C(OCCc1ccccc1)c1ccc([N+](=O)[O-])cc1,·,·,·,-33%,·
CCOC(CN=c1nc(N(C)C)ss1)OCC,-8%,?,-54%,18µM*,-3
Cc1ccc(C)c(CNc2ccc(S(=O)(=O)N3CCCCC3)cc2)c1,2.5µM*,0%,-37%,-9%,-1
CCN(CC)C(=O)Cn1c(=O)n(Cc2ccc(C(=O)NCc3ccc(C)cc3)cc2)c(=O)c2ccccc21,·,1%,·,-23%,·
COc1cc(/C=C2/C(=O)NN(c3cccc(C)c3)C2=O)cc([N+](=O)[O-])c1O,-1%,0%,-11%,?,-3
c1csc(-c2nn3c(Cn4cnc5ccccc54)nnc3s2)c1,-7%,7%,-36%,?,2
CCc1ccccc1NC(=O)Cn1c(-c2ccc(F)cc2)nc(C)cc1=O,·,·,·,5%,·
Cc1ccc(C(=O)NCCn2c(N)c(C#N)c3nc4ccccc4nc32)cc1,10%,0%,-14%,-16%,54*
CNc1c(NC(=O)Nc2ccc(F)cc2)c(=O)oc2ccccc12,·,·,·,10µM*,·
COCCOC(=O)/C(C#N)=C\c1ccc(Cl)c(Cl)c1,·,·,·,-5%,·
CC(C)c1cccc(NC(=O)c2ccc(CN3C(=O)NC4(CCOCC4)C3=O)cc2)c1,·,·,·,34%,·
O=C(Nc1nc2cc3c(cc2s1)OCO3)C1=COCCO1,2µM*,-5%,-37%,1%,0
Cc1ccc(CN2C(=O)C3(c4ccccc42)N(c2ccc(C)c(C)c2)C(=O)CS3(=O)=O)cc1 (configuration not stated),·,·,·,0%,·
CC(=O)Nc1ccc(-c2csc(NC(C)(C)C)n2)cc1,·,·,·,10µM*,·
COC(=O)c1ccccc1NC(=O)c1cc[n+]([O-])cc1,-17%,6%,4µM*,6%,0
Cc1ccc(S(=O)(=O)Nc2c(C)n(C)n(-c3ccccc3)c2=O)cc1C(=O)OC(C)C(=O)c1ccccc1 (configuration not stated),5µM*,-1%,-8%,47%,0
